Screens (PubChem)
Compounds with a hit are over-represented: about 1.4% of the library has one in this group of screens.
KCNH2 3.1 inh: KCNH2 3.1 (human) potassium channel inhibition | U2OS KCNH2 3.1, thallium flux FluxOr; hits give low values | activity change, % (tested at about 1.8 µM) | 0.95% of 340,000 active;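 active = maximum activity change below -70%; inconclusive = maximum activity change from -70% to -50%; inactive = maximum activity change above -50%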;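 note: thallium influx rate constant from kinetic fluorescence after stimulation buffer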
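We transduce U2OS cells with the mutant 3.1 virus, culture them overnight, load FluxOr with Red40 quencher for 45 min, then add stimulation buffer and read kinetically for 2 min to derive a normalized rate constant.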
KCNH2 WT inh: KCNH2 (human, wildtype) channel inhibition; Q12809; U2OS, BacMam KCNH2, thallium flux FluxOr; hits give low values; activity change, % at 1.84 µM; 0.37% of 340,000 active; AID 720551;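 active = maximum activity change below -70%; inconclusive = maximum activity change between -70% and -50%; inactive = maximum activity change above -50%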
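U2OS cells were transduced with wild-type KCNH2 virus (2.03 x 10^8 / mL) for 4 h at room temperature, then cultured overnight at 37 C. Thallium flux was read with FluxOr dye. Rate constants were normalized to DMSO controls.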
uPA generation: inhibitors of cell surface uPA generation; cell surface uPA generation assay, qHTS; Potency, µM (series often up to 38.3 µM), actives largely listed as inhibitors; 0.31% of 330,000 active; AID 540303; active = well fitted inhibition curve with a large enough effect; inconclusive = small, poorly fitted or top-dose-only effect; inactive = no such curve, though single readings can be large or run the other way; tested in mouse RAW 264.7 cells; note: nearly all actives have a fitted effect of over 55% in size
p53 reactivation: re-activators of mutant p53; Potency, µM (doses to about 92.2 µM), most hits filed as activators; H1299 p53-A138V BP100-luciferase reporter, luminescence, 24 h; AID 504706; 0.063% of 320,000 active; note: nearly all actives have a fitted effect of over 45% in size
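p53-null H1299 cells stably carrying temperature-sensitive p53-A138V and a BP100-luciferase reporter were pinned with compounds (4-point, 1:5 series) and held 24 hrs at 37 deg C. Luminescence was read 10 min after detection reagent.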
MmCpn inh: blocks the Methanococcus maripaludis chaperonin Mm-Cpn | purified Mm-Cpn ATPase, ADP Transcreener TR-FRET | Potency, µM (doses to about 76.9 µM), most hits filed as inhibitors | 0.031% of 330,000 active | AID 504842; note: nearly all actives have a fitted effect of over 80% in size
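ATPase read-out: TR-FRET ADP immunoassay (anti-ADP Eu cryptate vs ADP-d2), ex 320 nm, em 590/665 nm; signal drops as ADP forms. Enzyme 25 nM, ATP 10 uM, 30 min at 37°C after 10 min compound preincubation.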
ASM inhibitor: blocks human secretory acid sphingomyelinase; Potency, µM (series often up to 57.5 µM), hits mostly inhibitors; 0.006% of 340,000 active; placental ASM, HMU-PC fluorogenic substrate, 60 min; AID 504937; P17405
Target sequence (P17405 47-631 limits assumed): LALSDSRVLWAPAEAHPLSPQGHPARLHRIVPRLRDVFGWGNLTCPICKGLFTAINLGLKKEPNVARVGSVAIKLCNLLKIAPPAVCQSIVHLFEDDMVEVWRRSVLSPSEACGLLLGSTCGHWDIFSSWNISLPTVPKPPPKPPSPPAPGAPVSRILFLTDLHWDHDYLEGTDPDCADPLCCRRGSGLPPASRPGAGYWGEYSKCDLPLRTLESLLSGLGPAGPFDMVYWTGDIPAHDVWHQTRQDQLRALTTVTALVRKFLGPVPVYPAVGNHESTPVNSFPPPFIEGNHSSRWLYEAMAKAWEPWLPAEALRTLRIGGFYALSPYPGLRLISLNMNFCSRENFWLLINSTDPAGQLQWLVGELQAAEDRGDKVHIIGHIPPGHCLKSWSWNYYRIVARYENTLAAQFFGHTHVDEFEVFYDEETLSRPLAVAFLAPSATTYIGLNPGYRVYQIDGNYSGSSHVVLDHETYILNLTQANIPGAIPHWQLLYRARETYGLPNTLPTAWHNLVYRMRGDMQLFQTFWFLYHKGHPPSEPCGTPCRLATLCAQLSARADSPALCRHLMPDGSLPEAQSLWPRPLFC
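Steps: dispense placental human ASM, pin compound, wait 10 min at room temperature, add HMU-PC0 substrate at 9 uM final, incubate 60 min at 37 °C, add stop solution raising pH to 10, read fluorescence.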
Of the large screens only hits and unclear results are named; the others gave an inactive call; ! = a repeat was not active. Unless noted, calls come from the whole dose curve; as a rule, active = well fitted curve in the direction sought with a large enough effect; inconclusive = small, poorly fitted or top-dose-only effect, or another doubt; inactive = no such curve, though single readings can be large; an effect the other way counts as inactive or inconclusive.

CCOc1ccc(C(=O)Nc2cccc(-c3cc4ccccc4oc3=O)c2)cc1[N+](=O)[O-]	KCNH2 3.1 inh -93, KCNH2 WT inh inconclusive
O=C(NC1CCOC1=O)c1ccccc1 (stereo not given)	none (no result: p53 reactivation, MmCpn inh)
CC[n+]1c(/C=C2/C=C(C)CC(C)(C)C2)sc2ccc(OC)cc21	KCNH2 WT inh -71
CN(CC(=O)Nc1cccc(F)c1)C(=O)c1ccccc1OCCOc1ccccc1	none
Fc1ccc(N2CCN(C3=Nc4cccc5cccc3c45)CC2)cc1	KCNH2 3.1 inh -80.3, KCNH2 WT inh active
Cc1cccc2sc(NNC(=O)c3ccc(S(=O)(=O)N4CCc5ccccc5C4)cc3)nc12	uPA generation inconclusive, p53 reactivation inconclusive
O=C(NCc1ccccc1)C12CN(Cc3ccccc3)CC1C(c1ccc([N+](=O)[O-])cc1)=NO2 (stereo not given)	KCNH2 3.1 inh -77
COc1ccc(C2=NS(=O)(=O)N(C)C(C(=O)N3CCc4ccccc4C3)=C2)cc1OC	uPA generation inconclusive
CCCCCn1c(=N)n(CC(O)COc2ccccc2OC)c2ccccc21 (stereo not given)	KCNH2 3.1 inh -107.4!, KCNH2 WT inh -84.5, uPA generation inconclusive
Cc1ccc(C)c(NC(=O)COC(=O)c2ccc(S(=O)(=O)N3CCCC3)cc2)c1	none (no result: uPA generation, p53 reactivation, MmCpn inh, ASM inhibitor)
O=C(CCl)N1CCN(S(=O)(=O)c2ccc3c(c2)CCC3)CC1	uPA generation 1µM
Nc1ncnc(N)c1NC(=O)c1cc(Cl)c(OCc2ccccc2)c(Cl)c1	none (no result: uPA generation, p53 reactivation, MmCpn inh, ASM inhibitor)
Cc1cc(N2CCN(c3nc4ccccc4s3)CC2)n2ncnc2n1	KCNH2 3.1 inh -71.8 (no result: uPA generation)
O=C(Nc1ccc(Br)cn1)c1cccc(C(=O)Nc2ccc(Br)cn2)c1	KCNH2 3.1 inh -77.0, p53 reactivation inconclusive
COc1ccc(/C=N/NC(=O)c2ccccc2)cc1CN1CCN(c2ccc(F)cc2)CC1	KCNH2 3.1 inh -107, KCNH2 WT inh -108
COc1cccc2sc(Nc3nnc(-c4ccc(F)cc4)o3)nc12	KCNH2 WT inh inconclusive, uPA generation 5.6µM
CCN(CC)c1ccc(S(=O)(=O)N2CCOCC2)cc1NC(=O)COC(=O)/C=C/c1ccco1	none (no result: p53 reactivation, MmCpn inh)
CCc1ccc(OCCCCN(C)Cc2ccccc2)cc1	none
COc1ccc2oc(C(=O)Nc3nc4ccccc4[nH]3)c(C)c2c1	uPA generation 3.55µM, p53 reactivation inconclusive
Cc1ccc(CNS(=O)(=O)c2ccc(Cl)s2)cc1	none (no result: uPA generation, p53 reactivation, MmCpn inh, ASM inhibitor)
Cc1cc(N2CCN(c3nc(-c4ccccc4)cs3)CC2)c2ccccc2n1	KCNH2 3.1 inh -79, ASM inhibitor inconclusive
COc1cccc(-c2onc3ccc(C(C)=O)cc23)c1	uPA generation inconclusive
CN(Cc1cccnc1)Cc1cn(Cc2ccccc2)nc1-c1ccc2c(c1)OCO2	none
O=C(Nc1nnc(S(=O)(=O)N2CCCCCC2)s1)c1ccccc1Cl	KCNH2 3.1 inh -76.2 (no result: p53 reactivation)
Cc1cc(OCCCC(=O)NCCc2nnc3ccccn23)ccc1Cl	none
COc1ccc(NC(=O)NCCN2CCN(c3cccc(Cl)c3)CC2)cc1	none
Cc1ccc2nc(-c3ccc(-c4cccc(Cl)c4)cc3)c(NCc3ccccc3)n2c1	KCNH2 3.1 inh -78.3, uPA generation inconclusive
COc1ccc([C@H]2C[C@H](O)[C@@H](n3cc(COC(=O)c4ccccc4)nn3)CN2C(=O)C2CCCCC2)cc1	none (no result: uPA generation, p53 reactivation, MmCpn inh, ASM inhibitor)
CCC(C(=O)N1CCC(N2CCCCC2)CC1)n1nc(C)c2sc3ccccc3c2c1=O (stereo not given)	none
COc1ccc2c(C(=O)CCl)c[nH]c2c1	uPA generation inconclusive
COc1cccc(CC2(CO)CCCN(Cc3[nH]c4ccc(C)cc4c3C)C2)c1 (stereo not given)	KCNH2 3.1 inh -99.2, KCNH2 WT inh -88.9
COc1ccc(Br)c(C(=O)Nc2nc3ccccc3[nH]2)c1	none
Clc1ccc(CSc2nnc(-c3ccncc3)s2)cc1	none
CC1CCN(C(=O)CN2C(=O)NC3(CCCCCC3)C2=O)CC1	p53 reactivation inconclusive
CN1C(C(=O)NCc2ccc(OC(F)(F)F)cc2)CC2Cn3c(nc4cc(Cl)c(Cl)cc43)C21 (stereo not given)	KCNH2 3.1 inh -79, KCNH2 WT inh inconclusive
O=C(c1ccccc1Cl)N1CCC(N2CCC(C(=O)N3CCCC3)CC2)CC1	KCNH2 3.1 inh -87, p53 reactivation inconclusive
COC(=O)c1cc(S(=O)(=O)NCC2CCN(Cc3ccc(F)cc3)CC2)c[nH]1	none
Cc1csc2nc(NC(=O)c3ccccc3)sc(=O)c12	KCNH2 3.1 inh -79
Cc1ccc(CN2CC(C(=O)N3CCN(S(=O)(=O)c4ccc(C(C)C)cc4)CC3)CC2=O)cc1 (stereo not given)	KCNH2 3.1 inh -79
Cc1cc2c(s1)c1c(C)nn(Cc3ccc(F)cc3)c(=O)c1n2C	none (no result: KCNH2 3.1 inh, KCNH2 WT inh, uPA generation, p53 reactivation, ASM inhibitor)
Cc1ccc(CNC(=O)C2CCC(=O)N(Cc3cccc(F)c3)C2)s1 (stereo not given)	none (no result: uPA generation, p53 reactivation, MmCpn inh, ASM inhibitor)
C#Cc1ccc(CN2CCC(Oc3cc(C(=O)NC4CC4)ccc3OC)CC2)cc1	KCNH2 3.1 inh -103, KCNH2 WT inh -99 (no result: p53 reactivation)
CCOC(=O)c1cnc2c(CC)cccc2c1NCCCN1CCOCC1	KCNH2 3.1 inh -74 (no result: p53 reactivation)
Cc1ccc(NC(=O)/C(=C\c2cccc([N+](=O)[O-])c2)NC(=O)c2cccs2)cc1	KCNH2 3.1 inh -84
CCC[C@H]1CN(c2ccc(Br)cc2)C(=O)[C@@H]1CC(=O)NC	none (no result: uPA generation, p53 reactivation, MmCpn inh, ASM inhibitor)
Nc1c(Cl)cc(C2=NCCn3c2c2ccc([N+](=O)[O-])cc2[n+]3[O-])cc1Cl	uPA generation 4µM, p53 reactivation inconclusive
CC(C)c1ccc(N(CC(=O)NCc2ccco2)C(=O)CCC(=O)Nc2ccccn2)cc1	none
CCOc1ccccc1C1CC(=O)Nc2cc(C)c(C)cc21 (stereo not given)	KCNH2 3.1 inh inconclusive, uPA generation 7.1µM (no result: p53 reactivation)
COc1ccc(C(=O)n2nc(-c3ccco3)nc2SC)cc1OC	KCNH2 3.1 inh -177, KCNH2 WT inh -132
COC(=O)C1CCN(C(=O)c2cc(-c3ccc(Cl)s3)nc3ccccc23)CC1	uPA generation 1.8µM, MmCpn inh inconclusive
COc1ccc(/C=C2\Oc3ccccc3C2=O)cc1	uPA generation 7.08µM (no result: KCNH2 3.1 inh, KCNH2 WT inh)
CC(=O)Oc1ccc(C(=O)Nc2ccc(C3(C#N)CCCC3)cc2)cc1	uPA generation 10µM
O=C(Nc1ccc(C(=O)N2CCCCC2)cc1)c1ccc([N+](=O)[O-])cc1	none
Cc1cccc(-c2nn(-c3ccccc3)cc2C(=O)N(C)CC(=O)Nc2ccc(N3CCOCC3)cc2)c1	none
COc1c(OC(C)=O)ccc(/C=C/c2ccc3ccccc3n2)c1[N+](=O)[O-]	KCNH2 3.1 inh -77.0, p53 reactivation inconclusive
CSc1nc(-c2ccco2)nn1C(=O)c1cccs1	none
Cc1ccc(-n2nc3c(=O)n(CC(=O)NCCCc4ccccc4)nc(C)c3c2C)cc1	uPA generation 0.5µM
CCC(C(=O)c1ccc(O)cc1)c1ccccc1 (stereo not given)	none
N/C(=N\OC(=O)c1cccs1)c1ccccc1	p53 reactivation inconclusive (no result: KCNH2 3.1 inh)
CCc1c(C)nc2[nH]nc(-c3ccccc3)n2c1=O	p53 reactivation inconclusive
Cc1ccc(S(=O)(=O)Oc2ccc(/C=C3\C(=N)N4N=C(S(C)(=O)=O)SC4=NC3=O)cc2)cc1	KCNH2 3.1 inh -115, ASM inhibitor inconclusive
